KDM5B inhibitor – inhibitors of human KDM5B histone demethylase. Q9UGL1. KDM5B demethylase, FDH-coupled NADH fluorescence (FDH is formaldehyde dehydrogenase). Potency, µM (highest dose often 57.7 µM), hits mostly inhibitors. hit rate 2.6% among 220,000. AID 1347165; note: potency is the fitted concentration of half-maximal effect; 0% is about no effect; nearly all actives have a fitted effect of over 70% in size
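Compound dilutions met 200 nM (final) KDM5BΔAP for 10 min at room temperature before substrate addition. The substrate mix held 12.5 µM H3K4me3 with cofactors 25 µM α-ketoglutarate and 50 µM Fe²⁺. NADH signal gain over 30 min defined activity.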
HEK293 viab – reduces viability of HEK-293 SNCA reporter cells; HEK-293-SNCA-luc viability, GF-AFC fluorescence, 24 h; Potency, µM (doses to about 57.1 µM), inactives show at the top dose activity change, negative = cytotoxicity, actives largely listed as cytotoxic; hit rate 0.12% among 150,000;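 note: potency is the fitted concentration of half-maximal effect; 0% = DMSO-treated cells and -100% = medium-only wells without cells; nearly all actives have a fitted effect of over 30% in size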
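Cytotoxicity counterscreen: after 24 h compound treatment of genome-edited SNCA-luciferase HEK-293 cells, live-cell protease substrate GF-AFC read by fluorescence after 30 min; activity scaled between DMSO (0%) and medium-only (-100%), curves Hill-fitted.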
SNCA expr inhib – reduces expression of the alpha-synuclein gene | HEK-293 SNCA-luciferase knock-in, luminescence, 24 h | AID 1671194 | hit rate 0.17% among 140,000 | Potency, µM (highest dose often 57.2 µM), without a hit: at the highest dose activity change, negative = inhibition, usual class: inhibitors;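 note: potency is the fitted concentration of half-maximal effect; plate controls were DMSO cells for no effect and cell-free wells for full effect; nearly all actives have a fitted effect of over 45% in size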
IP6K1 inh – inhibitors of human IP6K1; IP6K1 kinase, ADP-Glo luminescence, 2 h; hits give low values; activity change, % (series mostly up to about 58 µM); Q92551; hit rate 0.81% among 140,000; in the data active = activity change below about -25%; note: % is set by controls: 0 for no effect and ±100 for the full control effect
Target sequence (Q92551 whole entry, looked up): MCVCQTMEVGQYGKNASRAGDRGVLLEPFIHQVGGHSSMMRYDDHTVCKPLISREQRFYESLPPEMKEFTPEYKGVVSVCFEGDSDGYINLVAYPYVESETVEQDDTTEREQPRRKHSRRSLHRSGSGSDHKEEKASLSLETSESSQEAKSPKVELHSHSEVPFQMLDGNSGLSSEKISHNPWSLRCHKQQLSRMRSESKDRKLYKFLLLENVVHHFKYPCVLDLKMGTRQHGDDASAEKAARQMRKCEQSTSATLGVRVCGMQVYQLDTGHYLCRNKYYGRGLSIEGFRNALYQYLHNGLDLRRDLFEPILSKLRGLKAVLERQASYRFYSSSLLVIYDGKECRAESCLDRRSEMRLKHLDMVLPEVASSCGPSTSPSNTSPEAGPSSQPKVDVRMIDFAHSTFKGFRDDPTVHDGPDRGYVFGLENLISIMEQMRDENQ
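ADP-Glo luminescence measures ADP made by human IP6K1 during a 2 h RT reaction with ATP/IP6 (mix at 1.3 mM/130 uM); top library doses 57.5 and 19.1 uM final.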
* = called active by the depositor; i = inactive; ? = inconclusive; . = no result shown; [ ] = dose if it differs, or a comment. An excerpt weighted towards active compounds, which were near 2.8% of everything screened. Unless noted, calls come from the whole dose curve; as a rule, active = well fitted curve in the direction sought with a large enough effect; inconclusive = small, poorly fitted or top-dose-only effect, or another doubt; inactive = no such curve, though single readings can be large; an effect the other way counts as inactive or inconclusive.

SMILES	KDM5B inhibitor	HEK293 viab	SNCA expr inhib	IP6K1 inh
Cc1ccc(N2CC(c3noc(-c4cccc(N(C)C)c4)n3)CC2=O)cc1 (configuration not stated)	35µM*	?	3%	15
CCOc1cc2c(cn1)NCCN(Cc1ccc3[nH]ccc3c1)C2	28µM*	6%[87.6 µM]	11%[87.6 µM]	-17
CC1OC(O[C@@H]2[C@H](O)[C@@H](OC3OC(CO)C(O)C(O)C3O)[C@H](OC(=O)[C@]34CCC(C)(C)C[C@H]3C3=CCC5[C@@]6(C)CC[C@H](O[C@@H]7O[C@H](C(=O)O)[C@@H](O)[C@H](O[C@@H]8OC[C@@H](O)[C@H](O)[C@H]8O)[C@H]7O[C@@H]7O[C@H](CO)[C@H](O)[C@H](O)[C@H]7O)[C@@](C)(C=O)C6CC[C@@]5(C)[C@]3(C)C[C@H]4O)O[C@@H]2C)C(O)C(O)C1OC1OCC(O)C(O)C1O (some centres not stated)	.	-10%[5.56 µM]	.	8
CC(C)n1nc(OC(C)(C)C(=O)NC2CC2)c2cc(CN3CCOCC3)ccc21	32µM*	-10%[87.6 µM]	-5%[87.6 µM]	2
CN(C)C[C@@H]1CN(C)C[C@H]1NC(=O)CCCc1ccccc1	?	3%	9%	-9
Cc1cccc(C(=O)NCc2nnc3cc(-c4nc(C(C)C)no4)ccn23)c1	28µM*	6%	3%	15
O=C(NCCCN1CCCCC1)c1cccnc1N1CC2CC(C1)[C@H]1CCCC(=O)N1C2 (some centres not stated)	28µM*	-1%	-26%	6
CC(C)c1noc(-c2ccn3c(CNC(=O)Cc4ccc(F)cc4)nnc3c2)n1	i	-17%	3%	-2
CCCCn1nc(C2CCOC2)nc1-c1cnc(NC)nc1 (configuration not stated)	25µM*	-1%	10%	-1
CCc1ccc(N2CC(c3noc(-c4ccc(OC)nc4OC)n3)CC2=O)cc1 (configuration not stated)	35µM*	12%	-23%	33
CC(C)n1nc(C(=O)Nc2ccccc2)c2ccccc2c1=O	i	.	.	.
O=C(Nc1ccc2ncnc(N3CCCCC3)c2c1)c1cncc(Br)c1	28µM*	-1%	5%	13
COc1ccc(-c2cnc3[nH]cc(CC(=O)NCCN(C)C)c3c2)cc1	40µM*	3%[87.6 µM]	47%[87.6 µM]	-16
CC(=O)Nc1ccc(C)cc1S(=O)(=O)N1CCCC1c1cccs1 (configuration not stated)	i	.	.	.
O=S(=O)(c1ccc(Cl)cc1)c1nc(-c2ccco2)oc1N1CCOCC1	i	.	.	.
Cn1nnnc1C1CCCN(C(=O)c2ccccc2)C1 (configuration not stated)	i	17%	5%	-9
Cc1cn2nc(C(=O)NCc3ccc(Cl)cc3)cc2c(N(C)Cc2ccccc2)n1	14µM*	8%	1%	5
COc1ccccc1-c1ccc2c(n1)CN(Cc1ccccc1C)C(=O)CO2	?	-4%[87.6 µM]	-4%[87.6 µM]	5
COc1ccc(-c2noc(-c3nc(Cc4cccc(F)c4)no3)n2)cc1OC	25µM*	4%	11%	13
COc1ccc(OC)c(NC(=O)CSC2=Nc3ccccc3C3=NC(CC(=O)NCc4ccco4)C(=O)N23)c1 (configuration not stated)	i	2%	-27%	-25*
CC(C)NC(=O)NC1CCN(C(=O)c2ccc(-c3ncccc3C#N)cc2)CC1	.	11%[12.5 µM]	23%	24
COC(=O)CO[C@@H]1CO[C@H]2[C@@H]1OC[C@@H]2NC(=S)Nc1cc(C)cc(C)c1	28µM*	7%[87.6 µM]	16%[87.6 µM]	24
Cc1ccc(NCc2cccn2-c2nnc(N3CCC(C(=O)NCc4ccc(OC(C)C)cc4)CC3)s2)cc1	?	-8%	?	-10
COc1ccc(CC(=O)Nc2ccc3ncnc(N4CCCC4)c3c2)c(Cl)c1	?	-7%	8%	2
CN1CCOc2c(C(=O)NCCc3cnc[nH]3)cc(-c3cccnc3)cc21	i	2%[87.6 µM]	-8%[87.6 µM]	-13
SMILES	KDM5B inhibitor	HEK293 viab	SNCA expr inhib	IP6K1 inh
CCc1noc(-c2ccn3c(CNC(=O)c4cc(Cl)ccc4OC)nnc3c2)n1	i	-8%	3%	20
CCOc1cc(-c2noc(-c3nnn4c3COC(c3ccc(F)cc3)C4)n2)ccc1OC (configuration not stated)	25µM*	1%	12%	3
COc1ccc(-n2c(SCC(=O)N3CCCc4ccccc43)nc3c(c2=O)SCC3)cc1	i	.	.	.
O=C(NCc1ccco1)N1CCCC2(C1)Nc1cccnc1NC2=NCc1ccccc1 (configuration not stated)	25µM*	0%	-1%	1
Cc1ccc(S(=O)(=O)NNC(=O)c2cc([N+](=O)[O-])c(C)c([N+](=O)[O-])c2)cc1	i	.	.	.
O=C(NCCCN1CCOCC1)c1cccnc1N1CC2CC(C1)[C@H]1CCCC(=O)N1C2 (some centres not stated)	28µM*	2%	10%	4
COc1ccc(CN2CCC3(CC2)CNC(=O)c2ccccc2O3)cc1	i	0%	8%	-13
c1csc(-c2nc3nccc(-c4ccsc4)n3n2)c1	?	8%	11%	8
COc1ccc(-c2ccnc3nc(CCc4ccccc4)nn23)cc1OC	22µM*	4%	41%	-15
CCN(CC(=O)NC(=O)NC)Cc1ccc(C#N)cc1F	i	.	.	.
COc1ccc(C(=O)N2CCC(Cc3nc(C(C)C)no3)CC2)cc1OC	i	9%	0%	-5
COc1ccc(OCC2(C)COc3ccc(C(=O)Nc4ccn(C)n4)cc3N2)cc1 (configuration not stated)	32µM*	?	?	-4
O=C(NCC1CCCO1)c1nnn2cc(-c3ccccc3)[nH]c(=O)c12 (configuration not stated)	?	9%	2%	7
CN(C)C[C@@H]1CN(c2ncccn2)C[C@H]1NC(=O)c1cnccn1	25µM*	4%	-1%	20
COCc1nnc2n1CCC(NC(=O)c1n[nH]c3ccccc13)CC2 (configuration not stated)	28µM*	1%	3%	-9
CC1(C)CC[C@]2(C(=O)O)CC[C@]3(C)C(=CCC4[C@@]5(C)C[C@@H](O)[C@H](O)[C@@](C)(CO)C5[C@H](O)C[C@]43C)[C@@H]2C1 (some centres not stated)	.	6%[23.9 µM]	.	-1
O=C(c1ccco1)N1CCC(n2cc(-c3nc(-c4ccccc4)no3)nn2)C1 (configuration not stated)	i	0%	59%	11
O=C(NCCc1ccc(Cl)cc1)c1nc(-c2ccc(Cl)nc2)c2ccccn12	50µM*	?	99%	1
CNC(=O)CCn1ncc2cc(OCc3ccccc3-c3cccc(C)c3)ccc21	35µM*	?	1%[87.6 µM]	16
O=C1Nc2ccc(-c3ccc4c(c3)OCO4)cc2C(=O)N2CCN(C(=O)NC3CCCCC3)C[C@H]12	11µM*	-24%	-6%	-9
COc1ccc(-c2cn3c(n2)CO[C@@H](CNS(C)(=O)=O)C3)cc1	?	-7%[87.6 µM]	31%[87.6 µM]	-9
Cc1noc(-c2ccn3c(CNC(=O)c4ccc(C)c(F)c4)nnc3c2)n1	3.5µM*	-11%	0%	13
Cc1ccccc1C(=O)N1CCC2(CC1)CN(c1ncccn1)CC2CO (configuration not stated)	32µM*	1%	-25%	12
O=C(NC1CC1)C1CCN(c2nc3ncccc3o2)CC1	.	1%[87.6 µM]	17%[87.6 µM]	10
Cc1ccc(C2Cn3nnc(-c4noc(-c5ccc(N(C)C)cc5)n4)c3CO2)cc1 (configuration not stated)	?	-1%	38%	8
CCc1noc(-c2cccn3c(CNC(=O)c4ccc5ccccc5n4)nnc23)n1	20µM*	-29%	?	-5
CNC(=O)C1CCN(C(=O)c2ccc(-c3ccccc3OC)cc2)CC1	.	3%[12.5 µM]	26%	3
COC(=O)c1c(C)oc2ccc(N(C(=O)c3ccncc3)S(=O)(=O)c3cc(C)c(C)cc3C)cc12	i	-3%	?	4

Bioassay records: PubChem BioAssay, National Center for Advancing Translational Sciences (NCATS)
